Screen size: about 53,000 sequences; about 3,700 (7%) were called active.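 Rule for the calls: active = gene knockdowns whose robust z-score for IL-1 alpha signal is at least 2 or at most -2, so actives lie on both sides; inactive = the rest.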 Shown is part of a subset that was picked to be rich in actives.
assay: Components of the Cytosolic LPS Sensing Pathway: Gene Identification via Genome-wide siRNA Screen; settings: RAW264.7 macrophages, IL-1a HTRF, actives lie on both sides, screened at 100 nM (by protocol), cells primed 5 h with Pam3CSK4 first;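 note: robust z of the log signal after scaling to non-targeting control siRNA wells of the plate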
How it was run: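 Cells (RAW264.7, 1×10^4 per well) were transfected with siRNA at 100 nM and cultured 48h at 37 degrees C. Pam3CSK4 was added for 5 hours; LipidA transfection followed for 24 hour. IL-1a was then measured by HTRF.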

| Sequence | z-score |
| --- | --- |
| CGCAACAGCUAGGAUUUUUTT against Me1 | 0.193 (inactive) |
| GGGACUGUACUCAUUUCUATT against Rnf138rt1 | -0.67 (inactive) |
| GGCAGUCAUUACCUAUCAGTT against Atp7b | -0.271 (inactive) |
| GGCCCUUACAGAGUCUGGATT against B930095G15Rik | 0.833 (inactive) |
| CCUUGAGUACUUAUUGCGUTT against Chac1 | 0.934 (inactive) |
| GGCCAAUCUCACCUGGACATT against Man2b1 | -0.421 (inactive) |
| GGAAUUAAAGAGGAACUCCTT against Adamts20 | 0.172 (inactive) |
| GGAUAGCUCUAUUAUCUCUTT against Serpinb3a | 1.24 (inactive) |
| GCUCCUCUCAGGUGUACGATT against B9d2 | 2.23 (active) |
| GGCCUUCCUUGACCAAUCUTT against Ren1 | -2.11 (active) |
| GGCAGCUGUUAUGCUUUUCTT against Cd302 | 0.822 (inactive) |
| GGUUCCACUCAACUGAAGATT against Actl7b | -0.123 (inactive) |
| CCAAAUAUCACACACCCGATT against Fam187a | 0.798 (inactive) |
| CCAAGUUUUAGCACCUAAATT against Dcp1a | 0.769 (inactive) |
| GGAUUCUGAAGUGUAAAGATT against Icos | -0.764 (inactive) |
| GGACCAAAAUCUAGAAUACTT against Zfp629 | -0.898 (inactive) |
| CCUGCUUCUCUACAACCAUTT against Olfr1209 | -0.817 (inactive) |
| GGCAAUUUGUGGAUUAUUGTT against Olfr1105 | -0.458 (inactive) |
| GGUGUUCUGUAUCUUGUUCTT against Ndn | 0.572 (inactive) |
| GCUAACGAAGGUAGUGUACTT against Gtpbp8 | 3.34 (active) |
| CCAAAGUCAUAAUUCCAACTT against Timm23 | 0.202 (inactive) |
| GGAGUUUCCAUCACGAAGATT against Bmp4 | 0.574 (inactive) |

| Sequence | z-score |
| --- | --- |
| GGCAAAGAUAAUAAAGCUATT against Xpo1 | -0.967 (inactive) |
| GAUUCCAAGACAUUAAACATT against Fxn | 0.485 (inactive) |
| GCCAAUGCUUCCAUUACCATT against Abca17 | 0.141 (inactive) |
| GGAGGAUCCUGCUAUUCCATT against 4930583K01Rik | -2.24 (active) |
| GGCGUGAAGAAGUUUGAUGTT against Pklr | -0.431 (inactive) |
| GGGCUUGUAUCUACCAUGGTT against Strbp | 2.18 (active) |
| CCUAGAAAAGUCAUUGUCATT against 3010003L21Rik | -2.08 (active) |
| GCGAUGUCAAUCAAUUCUGTT against Gpr37l1 | 0.513 (inactive) |
| CCUAUUGUAGCAAGUUACATT against H3c7 | 1.15 (inactive) |
| GGCACUGUUCUCAUCUGUGTT against Olfr736 | -2.41 (active) |
| GGAAGAAUCCUCCAUGGAGTT against Mrpl24 | 1.35 (inactive) |
| GCAGGAGUAUUGCCAAGGATT against Csf1 | -0.404 (inactive) |
| GCCGUACCAUGUAAUGCCATT against Naa60 | -2.05 (active) |
| CGAAGGGAUUGAUUUGACUTT against Kars | -0.324 (inactive) |
| GGAUAGCUCAUGAUGCUGUTT against Usp13 | -0.885 (inactive) |
| GUGGGAUUCCAGUAGAAAUTT against Olfr1116 | 0.559 (inactive) |
| GGUAUAUUGUGCCAGCACATT against Olfr705 | 0.00345 (inactive) |
| GGAACCUCUCAGAUUUUCATT against Zfp599 | 0.828 (inactive) |
| GGACAUUGACACUUCCCUGTT against P2rx5 | -1.85 (inactive) |
| GGUUAUCAGUUGCAUUGUUTT against Gpr37l1 | 0.809 (inactive) |
| GAUCUCAAACAUUCUAUGCTT against Lce1c | -1.14 (inactive) |
| CCAUGGUUACCGUGUACUATT against Olfr1513 | -0.312 (inactive) |

| Sequence | z-score |
| --- | --- |
| GGAACUUAGAAGUUUACAATT against Caml | -0.0418 (inactive) |
| GCGAUGGUAUGUUGAAGGATT against 4930432E11Rik | 0.639 (inactive) |
| GGAACCAGUUUAAAUGAUUTT against Marchf7 | 0.04 (inactive) |
| GGAUCACAUCGAGAAAACCTT against Utrn | -1.57 (inactive) |
| GCCCAAGCUUUUAUCAAGATT against Frmd4b | 1.48 (inactive) |
| GAUGCACACGUGGGAAGACTT against Cdpf1 | 2.25 (active) |
| GGCUUUGAGCAUGUUUUCATT against Hspb7 | 7.14 (active) |
| GGAAAAACUACUCAAGGAGTT against Evi5l | -0.0731 (inactive) |
| GGAAACUUUUACUUCACAGTT against P3h1 | -0.322 (inactive) |
| GGGAAGUUCAGUUCAAUACTT against Hps4 | 1.11 (inactive) |
| CGAGCUUUCUUCGUACACCTT against Dvl2 | -1.74 (inactive) |
| GGUCUCAGUUUCUCAGAAUTT against Siglece | -1.62 (inactive) |
| GGAGCACAGUUUUGGUGCUTT against Olfr576 | 1.82 (inactive) |
| GGAUCCUGCAUAUCUCAAATT against Mrps18c | 0.186 (inactive) |
| GCGAGACUAUCAAAUCUAUTT against Gabra4 | 0.948 (inactive) |
| ACAAAGAAGCGAUUUCUAUTT against Wtip | 1.32 (inactive) |
| GGGCUGAUAAUGUUAGCUCTT against Olfr161 | 0.48 (inactive) |
| GGAUUGUGGGUUUAUAUAATT against Olfr835 | 0.274 (inactive) |
| GGCAUAUGAUGAUAAGUAATT against P2ry14 | 0.691 (inactive) |
| GCUGAGAGUGAACCGAUGUTT against Dyrk4 | 1.54 (inactive) |
| GCAUGACUCUCAGGUCAAGTT against Lman2 | 1.54 (inactive) |
| GGAAGUCCAUCAGCUUUAUTT against Wdr78 | 2.29 (active) |

| Sequence | z-score |
| --- | --- |
| GGCACCUUGGAGUUACAUATT against Pcdha10 | -0.24 (inactive) |
| GGACACAAGUUUUCAGAUCTT against Elmod2 | 3.02 (active) |
| GGUUCUCCAAACUCUGCCATT against Arhgap1 | 2.29 (active) |
| CCCUGCUGGUUGGUAAUCATT against F830005K03Rik | 0.548 (inactive) |
| GCCCAAUCUACACAGACCATT against Slc7a13 | -0.939 (inactive) |
| GGGACCAUUCUGAAGAUGATT against Acot7 | -1.76 (inactive) |
| GCCCUUAGAGAGAAUUUAUTT against Lmo2 | 0.63 (inactive) |
| CCGGUAUUACAACAAGUACTT against Atp5j2 | 1.01 (inactive) |
| GGUUCUUCGGCUUAUGUUGTT against Rgs7bp | 0.537 (inactive) |
| CGAAGGAGUCAAAACUGGGTT against Klk1b8 | -1.79 (inactive) |
| GGUAGCUCUGAGACAAUUCTT against Pkhd1l1 | 0.857 (inactive) |
| GCACAAAAAAGUGAUAUUGTT against Hdlbp | 0.41 (inactive) |
| GGCUCUGAACAGCAUUGACTT against Mdfi | -0.521 (inactive) |
| GGCUGUCUUGUCCAAAUGUTT against Olfr1357 | -2.9 (active) |
| GGACCCAGAGAAGAUCAAATT against Etfrf1 | 0.514 (inactive) |
| GCCCGGAGAAUAUUAACUATT against Mllt11 | 2.21 (active) |
| GCGGUUAUAAUGGGACCAUTT against Kif15 | 3.21 (active) |
| GGAGAAUGGCCACGUAAAATT against Marcks | 0.294 (inactive) |
| GGUUGUGACUACACUAUGGTT against Zfp456 | -1.7 (inactive) |
| GGCCAUACACCUGUGACAUTT against Osr2 | 1.37 (inactive) |
| GGAAUAUCACCAAACCAAATT against 2310057J18Rik | -1.08 (inactive) |
| CCAAGUUCAUUCUUUUUGCTT against Cobll1 | 1.2 (inactive) |

| Sequence | z-score |
| --- | --- |
| GCCUUACAACAAGCAACACTT against Esrp1 | -0.385 (inactive) |
| GGUGACUUGUAAAGAUUUUTT against Dstn | 0.234 (inactive) |
| GUAUGACCAGAAGAAAAAGTT against Lrrc72 | -2.19 (active) |
| GCACAUGGGAGACUAUGAATT against Necab2 | -1.14 (inactive) |
| GCCUUUCAUACAUUCAACATT against Olfr313 | -1.49 (inactive) |
| GGAGAGCCUUAUUCAUCGCTT against H2-DMb2 | -0.0566 (inactive) |
| GGACUAGCAAGCUCUUCAGTT against Fancd2 | -0.578 (inactive) |
| CCCUAAUUCUUAGGCCUUUTT against Bloc1s3 | -0.242 (inactive) |
| GGAAGACAUAUUUCAACAGTT against Ehhadh | -1.37 (inactive) |
| GCCACUGGUUCACCAUGCATT against Ugt1a9 | -0.52 (inactive) |
| GGCAAAAUUUGUGUGCAAATT against Mrc1 | 1.02 (inactive) |
| GGAAGAGUGCGUUUACCUUTT against Rrp12 | 0.388 (inactive) |
| GGAGGGAAUAGAGAAUCGGTT against A930024E05Rik | 3.7 (active) |
| CGGUUGAUGGAAAAAUACATT against Ppef2 | 2.43 (active) |
| GCACGUUCAGUGCACACCUTT against Nubp1 | 2.59 (active) |
| GCAGCAUUGACUGAAGAUCTT against Lce1m | -0.316 (inactive) |
| GCGAGUUGAAGACUGAAGGTT against Ccdc68 | 1.44 (inactive) |
| GGGCGUAGAAACAGCAACUTT against Ushbp1 | -2.14 (active) |
| GCUGAAGGCGACAAUGGAUTT against Ak2 | -0.0901 (inactive) |
| CCUAAACUACAGGAAUUUATT against D830014E11Rik | -0.0293 (inactive) |

Source: PubChem BioAssay AID1508600 (Functional Genomics Laboratory (NCATS/FGL), 2020)
